# Laboratory results published in PubChem BioAssay (EPA / NIEHS).
# The source made the active and inactive calls. How the source made its calls: active means hit-call score of the fitted dose curve at least 0.9, where 1 is the maximum; inactive means score below 0.9.
# Target: X-box-binding protein 1 (Homo sapiens) (UniProt P17861)
# Test: ATG_Xbp1_CIS: Attagene CIS-FACTORIAL HepG2 Assay for human X-box Binding Protein 1 (XBP1) (AID 2282972)
# Settings: HepG2 XBP1 cis-element reporter, Attagene multiplex; actives raise or lower the signal
# Description: ATG_CIS is a cell-based, multiplexed-readout assay that uses HepG2, a human liver cell line, with measurements taken at 24 hours after chemical dosing in a 24-well plate.ATG_Xbp1_CIS is one of 52 assay component(s) measured or calculated from the ATG_CIS assay. It is designed to make measurements of mRNA induction, a form of inducible reporter, as detected with fluorescence intensity signals by Reverse transcription polymerase chain reaction (RT-PCR) and Capillary electrophoresis technology.Data from the assay component ATG_Xbp1_CIS was analyzed into 1 assay endpoint. This assay endpoint, ATG_Xbp1_CIS, was analyzed with bidirectional fitting relative to DMSO as the negative control and baseline of activity. Using a type of inducible reporter, measures of mRNA for gain or loss-of-signal activity can be used to understand the reporter gene at the transcription factor-level as they relate to the gene XBP1. Furthermore, this assay endpoint can be referred to as a primary readout, because this assay has produced multiple assay endpoints where this one serves a reporter gene function. To generalize the intended target to other relatable targets, this assay endpoint is annotated to the dna binding intended target family, where the subfamily is basic leucine zipper.
# Human liver HepG2 cells are transiently transfected with multiple reporter transcription units (MRTUs) in 6-well plates using FuGene 6 reagent (Roche; 3 ml FuGene/1 mg DNA). The MRTU constructs are regulated by a cis-regulating element (promoter). […] A major difference between the CIS and TRANS system is that in CIS activities of endogenous TFs are measured, whereas the TRANS assay evaluates changes in activities of exogenous, chimeric NR-Gal4 proteins. […] At the end of 24 hour incubation, total RNA was isolated using TriZol reagent (Invitrogen). The isolated RNA is then reverse-transcribed using oligo(dT) primer and Mo-MLV reverse transcriptase (Invitrogen) with DNAse I (Ambion) treatment for 30 min. The one-tenth of the produced cDNA was amplified by PCR using Taq DNA polymerase (Invitrogen) and two reporter sequence-specific primers. The PCR products were fluorescently labeled by primer extension with 6-arboxyfluorescein (6-FAM) 5'-labeled reporter sequence-specific primer (2 min at 95 C, 20 s at 68 C and 10 min at 72 C) and these products were digested with 5U of HpaI (New England Biolabs) for 2h at 37 C. The fragments were purified using Qiaquick PCR columns (Qiagen), analyzed on an ABI 3130xL genetic analyzer (Applied Biosystems) with peak positions identified by using a set of X-rhodamine (ROX)-labeled MapMarker1000 molecular weight standards (BioVentures). The raw capillary electrophoresis data was processed using Attagraph software (Attagene).
# Chain of X-box-binding protein 1 (Homo sapiens) (P17861 whole entry, looked up): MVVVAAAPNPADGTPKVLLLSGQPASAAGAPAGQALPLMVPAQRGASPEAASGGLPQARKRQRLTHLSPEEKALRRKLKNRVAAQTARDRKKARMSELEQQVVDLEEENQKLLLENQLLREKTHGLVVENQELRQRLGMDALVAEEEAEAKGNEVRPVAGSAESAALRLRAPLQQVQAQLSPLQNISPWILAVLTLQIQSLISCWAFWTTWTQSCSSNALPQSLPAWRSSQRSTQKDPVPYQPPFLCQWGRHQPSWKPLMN
Compound,outcome,AC50
CC(C)(C)C1=CC(=O)C(C(C)(C)C)=CC1=O,inactive,–
CCCC(=O)OCCc1ccccc1,inactive,–
CC1=C(Br)C(=O)C(Br)=C/C1=C(/c1ccccc1S(=O)(=O)O)c1cc(Br)c(O)c(Br)c1C,inactive,–
CC=Cc1ccc(OCC)c(O)c1,inactive,–
C=CC(=C)CCCC(C)(C)OC(C)=O,inactive,–
C=CC(=O)OCCCC,inactive,–
CC(C)=CCCC(C)CC(=O)O (stereo not given),inactive,–
O=P(O)(O)O,inactive,–
Brc1ccc(Br)c(Br)c1,inactive,–
O=C(CS)OCCOC(=O)CS,inactive,–
IC(I)I,inactive,–
CC(C)C(OC(=O)c1ccccc1)C(C)(C)COC(=O)c1ccccc1 (stereo not given),inactive,–
CCOc1ccc(NC(=O)CC(C)=O)cc1,inactive,–
COS(=O)(=O)O,inactive,–
CC1(C)O[C@@H]2C[C@H]3[C@@H]4CCC5=CC(=O)C=C[C@]5(C)[C@@]4(F)[C@@H](O)C[C@]3(C)[C@]2(C(=O)CO)O1,inactive,–
C=CCOC(=O)CCCCCC,inactive,–
ClC(c1ccccc1)(c1ccccc1)c1ccccc1,inactive,–
COCCOC(=O)c1ccccc1C(=O)OCCOC,inactive,–
COC(=O)c1ccc(C)cc1C1=NC(C)(C(C)C)C(=O)N1 (stereo not given) (tested in a mixture with another compound),inactive,–
CCCCCCC(O)CCCCCCCCCCC(=O)O (stereo not given),inactive,–

Compound,outcome,AC50
CCC(C)=O,inactive,–
CN1CCOCC1,inactive,–
CC(Oc1cc(Cl)ccc1Cl)C(=O)O (stereo not given),inactive,–
C/C=C(\C)C(=O)OCCc1ccccc1,inactive,–
CCC(=O)O[C@@H]1C[C@H]2CC[C@]1(C)C2(C)C,inactive,–
O=Cc1ccccc1S(=O)(=O)O,inactive,–
CCOC(=O)COC(=O)c1cc(Oc2ccc(C(F)(F)F)cc2Cl)ccc1[N+](=O)[O-],inactive,–
Nc1c(Cl)cc(Cl)cc1[N+](=O)[O-],inactive,–
CCCCN(CCCC)C(=O)N(CCCC)CCCC,inactive,–
CCOC(=O)[C@@H](C)Oc1ccc(Oc2nc3ccc(Cl)cc3o2)cc1,inactive,–
CCCC1O[C@@H]2C[C@H]3[C@@H]4CCC5=CC(=O)C=C[C@]5(C)[C@H]4[C@@H](O)C[C@]3(C)[C@]2(C(=O)CO)O1 (stereo not given in full),inactive,–
CC(C)=CCCC(C)CCOC=O (stereo not given),inactive,–
CCCCCC(=O)CC,inactive,–
C[C@H]1O[C@@H](O[C@H]2[C@@H](O)C[C@H](O[C@H]3[C@@H](O)C[C@H](O[C@H]4CC[C@@]5(C)[C@H](CC[C@@H]6[C@@H]5C[C@@H](O)[C@]5(C)[C@@H](C7=CC(=O)OC7)CC[C@]65O)C4)O[C@@H]3C)O[C@@H]2C)C[C@H](O)[C@@H]1O,–,141 nM (active)
CC=CC=CCOC(=O)C(C)C,inactive,–
CCOC(=O)CC(C)O (stereo not given),inactive,–
CN(C)CCOC(C)(c1ccccc1)c1ccccn1 (stereo not given),inactive,–
Nc1c(S(=O)(=O)O)cc(Br)c2c1C(=O)c1ccccc1C2=O,inactive,–
O=c1[nH]c(=O)c2cn[nH]c2[nH]1,inactive,–
CCCOCCO,inactive,–
